# Experimental data reported in article PMC12820563, “FoxP3 forms a head-to-head dimer in vivo and stabilizes its multimerization on adjacent microsatellites”.
# In all, about 16,000 sequences were measured (“rpm ratio (pull-down/input)”: median about 0.5, highest 2% from about 5.5 on). The sample as a whole holds a higher share of the highest values than the screen did.
# Target: T1, MBP-FoxP3dN (Mus musculus, UniProt Q99JB6 188-423)
# T1 sequence: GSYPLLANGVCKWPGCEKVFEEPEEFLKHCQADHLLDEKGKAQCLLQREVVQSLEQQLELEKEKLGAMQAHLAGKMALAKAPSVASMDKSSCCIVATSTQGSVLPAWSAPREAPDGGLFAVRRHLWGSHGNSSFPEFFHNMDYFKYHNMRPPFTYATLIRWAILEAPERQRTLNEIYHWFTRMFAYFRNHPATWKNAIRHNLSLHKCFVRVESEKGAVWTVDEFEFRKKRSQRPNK
# Test: PD-seq (MBP pull-down with sequencing); 20 mM Tris-HCl pH 7.5, 100 mM NaCl, 1.5 mM MgCl2, 0.4 uM protein, 0.1 uM dsDNA library, 30 min, room temperature, amylose pull-down; high values mean tight binding
# Settings: protein: recombinant; tags: His6-MBP; chain copies: 2; dsDNA, one strand shown
# Method in brief: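 The N-terminus-lacking fragment of mouse FoxP3 or FoxP1 carried a His6-MBP tag and was expressed in E. coli. At 0.4 µM it was incubated with 0.1 µM Klenow-filled degenerate double-stranded DNA library for 30 min at room temperature in Tris pH 7.5 buffer with NaCl and MgCl2, and complexes were caught on amylose resin, washed three times, released with proteinase K, PCR-barcoded and Illumina-sequenced. Binding is reads-per-million enrichment of pull-down over input with replicates pooled.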
row,Sequence,binding signal
1,GATGATTGTTCTCCCAGCTGATGAATTTGCTTTATCGAGTAAACAAATTTTCCTAATCTTTCTGTTCAAGCGCCATCTAC,3.94 RPM ratio (pull-down/input)
2,GATGATTGTTCTCCCAGCTGATGAATTGTTCGACTCGAGTAAACAAATTTTCCTAATCTTTCTGTTCAAGCGCCATCTAC,0.414 RPM ratio (pull-down/input)
3,GATGATTGTTCTCCCAGCTGATGAATTCTGATGCTCGAGTAAACAAATTTTCCTAATCTTTCTGTTCAAGCGCCATCTAC,1.09 RPM ratio (pull-down/input)
4,GATGATTGTTCTCCCAGCTGATGAATTTGTGCATTCGAGTAAACAAATTTTCCTAATCTTTCTGTTCAAGCGCCATCTAC,7.63 RPM ratio (pull-down/input)
5,GATGATTGTTCTCCCAGCTGATGAATTCGTGTATTCGAGTAAACAAATTTTCCTAATCTTTCTGTTCAAGCGCCATCTAC,2.95 RPM ratio (pull-down/input)
6,GATGATTGTTCTCCCAGCTGATGAATTCTAAACTTCGAGTAAACAAATTTTCCTAATCTTTCTGTTCAAGCGCCATCTAC,0.381 RPM ratio (pull-down/input)
7,GATGATTGTTCTCCCAGCTGATGAATTTGTACCTTCGAGTAAACAAATTTTCCTAATCTTTCTGTTCAAGCGCCATCTAC,2.49 RPM ratio (pull-down/input)
8,GATGATTGTTCTCCCAGCTGATGAATTCAAGTGTTCGAGTAAACAAATTTTCCTAATCTTTCTGTTCAAGCGCCATCTAC,0.65 RPM ratio (pull-down/input)
9,GATGATTGTTCTCCCAGCTGATGAATTTAGTGGGTCGAGTAAACAAATTTTCCTAATCTTTCTGTTCAAGCGCCATCTAC,1.06 RPM ratio (pull-down/input)
10,GATGATTGTTCTCCCAGCTGATGAATTTCTATGCTCGAGTAAACAAATTTTCCTAATCTTTCTGTTCAAGCGCCATCTAC,0.385 RPM ratio (pull-down/input)
11,GATGATTGTTCTCCCAGCTGATGAATTGATCATTTCGAGTAAACAAATTTTCCTAATCTTTCTGTTCAAGCGCCATCTAC,0.757 RPM ratio (pull-down/input)
12,GATGATTGTTCTCCCAGCTGATGAATTACCACGCTCGAGTAAACAAATTTTCCTAATCTTTCTGTTCAAGCGCCATCTAC,0.466 RPM ratio (pull-down/input)
13,GATGATTGTTCTCCCAGCTGATGAATTCACGGTTTCGAGTAAACAAATTTTCCTAATCTTTCTGTTCAAGCGCCATCTAC,0.47 RPM ratio (pull-down/input)
14,GATGATTGTTCTCCCAGCTGATGAATTCCTTGCATCGAGTAAACAAATTTTCCTAATCTTTCTGTTCAAGCGCCATCTAC,0.828 RPM ratio (pull-down/input)
15,GATGATTGTTCTCCCAGCTGATGAATTATTCAGATCGAGTAAACAAATTTTCCTAATCTTTCTGTTCAAGCGCCATCTAC,0.24 RPM ratio (pull-down/input)
16,GATGATTGTTCTCCCAGCTGATGAATTCTGTTATTCGAGTAAACAAATTTTCCTAATCTTTCTGTTCAAGCGCCATCTAC,6.72 RPM ratio (pull-down/input)
17,GATGATTGTTCTCCCAGCTGATGAATTGTGCCACTCGAGTAAACAAATTTTCCTAATCTTTCTGTTCAAGCGCCATCTAC,6.84 RPM ratio (pull-down/input)

row,Sequence,binding signal
1,GATGATTGTTCTCCCAGCTGATGAATTATGTTAGTCGAGTAAACAAATTTTCCTAATCTTTCTGTTCAAGCGCCATCTAC,5.81 RPM ratio (pull-down/input)
2,GATGATTGTTCTCCCAGCTGATGAATTTGTATACTCGAGTAAACAAATTTTCCTAATCTTTCTGTTCAAGCGCCATCTAC,7.1 RPM ratio (pull-down/input)
3,GATGATTGTTCTCCCAGCTGATGAATTGTGTATCTCGAGTAAACAAATTTTCCTAATCTTTCTGTTCAAGCGCCATCTAC,6.36 RPM ratio (pull-down/input)
4,GATGATTGTTCTCCCAGCTGATGAATTTCTGTTATCGAGTAAACAAATTTTCCTAATCTTTCTGTTCAAGCGCCATCTAC,1.07 RPM ratio (pull-down/input)
5,GATGATTGTTCTCCCAGCTGATGAATTGGTGTTGTCGAGTAAACAAATTTTCCTAATCTTTCTGTTCAAGCGCCATCTAC,3.18 RPM ratio (pull-down/input)
6,GATGATTGTTCTCCCAGCTGATGAATTTATTTTATCGAGTAAACAAATTTTCCTAATCTTTCTGTTCAAGCGCCATCTAC,3.67 RPM ratio (pull-down/input)
7,GATGATTGTTCTCCCAGCTGATGAATTTTTATTTTCGAGTAAACAAATTTTCCTAATCTTTCTGTTCAAGCGCCATCTAC,0.838 RPM ratio (pull-down/input)
8,GATGATTGTTCTCCCAGCTGATGAATTGCTTATATCGAGTAAACAAATTTTCCTAATCTTTCTGTTCAAGCGCCATCTAC,1.61 RPM ratio (pull-down/input)
9,GATGATTGTTCTCCCAGCTGATGAATTTTGTTTATCGAGTAAACAAATTTTCCTAATCTTTCTGTTCAAGCGCCATCTAC,7.19 RPM ratio (pull-down/input)
10,GATGATTGTTCTCCCAGCTGATGAATTTGACGTATCGAGTAAACAAATTTTCCTAATCTTTCTGTTCAAGCGCCATCTAC,1.27 RPM ratio (pull-down/input)
11,GATGATTGTTCTCCCAGCTGATGAATTGGACCATTCGAGTAAACAAATTTTCCTAATCTTTCTGTTCAAGCGCCATCTAC,0.374 RPM ratio (pull-down/input)
12,GATGATTGTTCTCCCAGCTGATGAATTGTAGCATTCGAGTAAACAAATTTTCCTAATCTTTCTGTTCAAGCGCCATCTAC,5.76 RPM ratio (pull-down/input)
13,GATGATTGTTCTCCCAGCTGATGAATTAAGCCATTCGAGTAAACAAATTTTCCTAATCTTTCTGTTCAAGCGCCATCTAC,4.08 RPM ratio (pull-down/input)
14,GATGATTGTTCTCCCAGCTGATGAATTATACTTGTCGAGTAAACAAATTTTCCTAATCTTTCTGTTCAAGCGCCATCTAC,1.05 RPM ratio (pull-down/input)
15,GATGATTGTTCTCCCAGCTGATGAATTGTGGACCTCGAGTAAACAAATTTTCCTAATCTTTCTGTTCAAGCGCCATCTAC,0.571 RPM ratio (pull-down/input)
16,GATGATTGTTCTCCCAGCTGATGAATTAGCCTCCTCGAGTAAACAAATTTTCCTAATCTTTCTGTTCAAGCGCCATCTAC,1.57 RPM ratio (pull-down/input)
